# Results as given in PubChem BioAssay AID1159580 (chemical genetic matrix, 2015).
# Where “and” joins values, the source holds several entries; their conditions need not be identical. Equal entries are not always repeated. The campaign covered roughly 5,500 compounds. About 2,000 (36%) were called active. Roughly 18% stayed inconclusive and do not appear here. Cut-off read from the data, not from the text of the source: active = normalized growth mostly below about 0.91 (no sharp cut-off); inconclusive = no clear call, values can overlap the other calls; inactive = mostly above about 0.92. The list shows a part of the results.
# Test: chemical genetic growth profiling, strain panel (AID 1159580);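 note: tested at 20 µM; growth read once vehicle control cultures reached saturation at 30 °C; 1 = growth at the plate median or of vehicle wells; lower values mean less growth of the strain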
# Settings: S. cerevisiae deletion strains, growth OD
compound,measurement,setting,value
CCC(=O)O[C@H]1CCC2C3CCc4cc(O)ccc4C3CC[C@@]21C (stereo partly drawn),normalized growth,"locus YAL013W, strain DEP1, stronger effect = lower value",0.7 (active)
same,normalized growth,"locus YAL021C, strain ccr4, stronger effect = lower value",0.97 (inactive)
same,normalized growth,"locus YAL026C, strain drs2, stronger effect = lower value",1 (inactive)
same,normalized growth,"locus YAL030W, strain snc1, stronger effect = lower value",0.988 (inactive)
same,normalized growth,"locus YBL061C, strain skt5, stronger effect = lower value",0.98 (inactive)
same,normalized growth,"locus YBR009C, strain hhf1, stronger effect = lower value",0.957 (inactive)
same,normalized growth,"locus YBR021W, strain FUR4, stronger effect = lower value",0.908 (inactive)
same,normalized growth,"locus YBR023C, strain chs3, stronger effect = lower value",0.981 (inactive)
same,normalized growth,"locus YBR171W, strain sec66, stronger effect = lower value",0.997 (inactive)
same,normalized growth,"locus YBR229C, strain ROT2, stronger effect = lower value",0.999 (inactive)
same,normalized growth,"locus YBR231C, strain swc5, stronger effect = lower value",0.974 (inactive)
same,normalized growth,"locus YBR279W, strain paf1, stronger effect = lower value",1 (inactive)
same,normalized growth,"locus YCL011C, strain gbp2, stronger effect = lower value",0.962 (inactive)
same,normalized growth,"locus YCL016C, strain dcc1, stronger effect = lower value",0.992 (inactive)
same,normalized growth,"locus YCL029C, strain bik1, stronger effect = lower value",0.994 (inactive)
same,normalized growth,"locus YCL061C, strain MRC1, stronger effect = lower value",0.991 (inactive)
same,normalized growth,"locus YCL069W, strain vba3, stronger effect = lower value",0.997 (inactive)
same,normalized growth,"locus YCR088W, strain abp1, stronger effect = lower value",0.991 (inactive)
same,normalized growth,"locus YDL005C, strain med2, stronger effect = lower value",0.966 (inactive)
same,normalized growth,"locus YDL035C, strain GPR1, stronger effect = lower value",0.975 (inactive)
same,normalized growth,"locus YDL040C, strain nat1, stronger effect = lower value",1 (inactive)
same,normalized growth,"locus YDL074C, strain BRE1, stronger effect = lower value",0.447 (active)
same,normalized growth,"locus YDL101C, strain DUN1, stronger effect = lower value",0.951 (inactive)
same,normalized growth,"locus YDL134C, strain PPH21, stronger effect = lower value",0.956 (inactive)
same,normalized growth,"locus YDL185W, strain tfp1, stronger effect = lower value",1.01 (inactive)
same,normalized growth,"locus YDL192W, strain arf1, stronger effect = lower value",1.01 (inactive)
same,normalized growth,"locus YDR001C, strain nth1, stronger effect = lower value",0.994 (inactive)
same,normalized growth,"locus YDR069C, strain doa4, stronger effect = lower value",0.97 (inactive)
same,normalized growth,"locus YDR101C, strain arx1, stronger effect = lower value",0.986 (inactive)
same,normalized growth,"locus YDR137W, strain rgp1, stronger effect = lower value",0.854 (inactive)
same,normalized growth,"locus YDR150W, strain NUM1, stronger effect = lower value",1 (inactive)
same,normalized growth,"locus YDR159W, strain sac3, stronger effect = lower value",0.596 (active)
same,normalized growth,"locus YDR162C, strain NBP2, stronger effect = lower value",0.993 (inactive)
same,normalized growth,"locus YDR195W, strain ref2",0.209 (active)
same,normalized growth,"locus YDR297W, strain sur2, stronger effect = lower value",0.989 (inactive)
same,normalized growth,"locus YDR318W, strain mcm21, stronger effect = lower value",1 (inactive)
same,normalized growth,"locus YDR334W, strain swr1, stronger effect = lower value",0.962 (inactive)
same,normalized growth,"locus YDR335W, strain msn5, stronger effect = lower value",0.99 (inactive)
same,normalized growth,"locus YDR388W, stronger effect = lower value",0.987 (inactive)
same,normalized growth,"locus YDR392W, strain spt3, stronger effect = lower value",0.531 (active)
same,normalized growth,"locus YDR502C, strain sam2, stronger effect = lower value",0.997 (inactive)
same,normalized growth,"locus YEL003W, strain gim4, stronger effect = lower value",0.984 (inactive)
same,normalized growth,"locus YEL037C, strain rad23, stronger effect = lower value",0.995 (inactive)
same,normalized growth,"locus YEL061C, strain CIN8 (second series), stronger effect = lower value",0.969 (inactive)
same,normalized growth,"locus YEL061C, strain CIN8, stronger effect = lower value",0.999 (inactive)
same,normalized growth,"locus YER015W, strain faa2, stronger effect = lower value",0.988 (inactive)
same,normalized growth,"locus YER016W, strain bim1, stronger effect = lower value",0.996 (inactive)
same,normalized growth,"locus YER110C, stronger effect = lower value",1.02 (inactive)
same,normalized growth,"locus YER111C, strain swi4, stronger effect = lower value",0.974 (inactive)
same,normalized growth,"locus YER155C, strain BEM2 (second series), stronger effect = lower value",0.988 (inactive)
same,normalized growth,"locus YER155C, strain BEM2, stronger effect = lower value",0.295 (active)
same,normalized growth,"locus YER167W, strain BCK2, stronger effect = lower value",0.933 (inactive)
same,normalized growth,"locus YFR010W, strain ubp6, stronger effect = lower value",0.956 (inactive)
same,normalized growth,"locus YGL078C, strain dbp3, stronger effect = lower value",1.01 (inactive)
same,normalized growth,"locus YGL086W, strain mad1, stronger effect = lower value",0.985 (inactive)
same,normalized growth,"locus YGL167C, strain pmr1, stronger effect = lower value",0.98 (inactive)
same,normalized growth,"locus YGL173C, strain kem1, stronger effect = lower value",0.986 (inactive)
same,normalized growth,"locus YGL227W, strain vid30, stronger effect = lower value",0.976 (inactive)
same,normalized growth,"locus YGL240W, strain doc1, stronger effect = lower value",0.972 (inactive)
same,normalized growth,"locus YGL248W, strain PDE1, stronger effect = lower value",0.961 (inactive)
same,normalized growth,"locus YGL253W, strain hxk2, stronger effect = lower value",1 (inactive)
same,normalized growth,"locus YGR135W, strain pre9, stronger effect = lower value",1.01 (inactive)
same,normalized growth,"locus YGR229C, strain SMI1, stronger effect = lower value",0.584 (active)
same,normalized growth,"locus YGR252W, strain gcn5, stronger effect = lower value",0.973 (inactive)
same,normalized growth,"locus YHR013C, strain ard1, stronger effect = lower value",0.885 (inactive)
same,normalized growth,"locus YHR027C, strain rpn1, stronger effect = lower value",0.992 (inactive)
same,normalized growth,"locus YHR030C, strain SLT2, stronger effect = lower value",0.968 (inactive) and 0.298 (active)
same,normalized growth,"locus YHR079C, strain IRE1 (second series), stronger effect = lower value",1.01 (inactive)
same,normalized growth,"locus YHR079C, strain IRE1, stronger effect = lower value",0.538 (active)
same,normalized growth,"locus YHR094C, strain hxt1, stronger effect = lower value",0.997 (inactive)
same,normalized growth,"locus YHR129C, strain ARP1, stronger effect = lower value",0.932 (inactive)
same,normalized growth,"locus YHR142W, strain chs7, stronger effect = lower value",0.931 (inactive)
same,normalized growth,"locus YHR200W, strain rpn10, stronger effect = lower value",1.01 (inactive)
same,normalized growth,"locus YIL066C, strain RNR3, stronger effect = lower value",0.927 (inactive)
same,normalized growth,"locus YIL073C, strain SPO22, stronger effect = lower value",0.781 (inactive)
same,normalized growth,"locus YIL125W, strain kgd1, stronger effect = lower value",1 (inactive)
same,normalized growth,"locus YIR030C, strain dcg1, stronger effect = lower value",1 (inactive)
same,normalized growth,"locus YJL092W, strain hpr5, stronger effect = lower value",0.984 (inactive)
same,normalized growth,"locus YJL095W, strain BCK1 (second series), stronger effect = lower value",0.996 (inactive)
same,normalized growth,"locus YJL095W, strain BCK1, stronger effect = lower value",0.756 (active) and 0.227 (active)
same,normalized growth,"locus YJL115W, strain asf1, stronger effect = lower value",0.988 (inactive)
same,normalized growth,"locus YJL129C, strain trk1, stronger effect = lower value",0.814 (active)
same,normalized growth,"locus YJL134W, strain LCB3, stronger effect = lower value",0.993 (inactive)
same,normalized growth,"locus YJL154C, strain vps35, stronger effect = lower value",0.995 (inactive)
same,normalized growth,"locus YJL164C, strain tpk1, stronger effect = lower value",0.904 (active)
same,normalized growth,"locus YJL166W, strain qcr8, stronger effect = lower value",0.989 (inactive)
same,normalized growth,"locus YJL168C, strain set2, stronger effect = lower value",1 (inactive)
same,normalized growth,"locus YJL187C, strain SWE1 (second series), stronger effect = lower value",0.925 (inactive)
